D3 ag: activates the human D3 dopamine receptor. P35462. D3R DiscoveRx beta-arrestin cells, luminescence, 90 min. 410,000 tested, 0.58% active. max activation, %; in the data active = max activation above about 30%
Target sequence (P35462 whole entry, looked up): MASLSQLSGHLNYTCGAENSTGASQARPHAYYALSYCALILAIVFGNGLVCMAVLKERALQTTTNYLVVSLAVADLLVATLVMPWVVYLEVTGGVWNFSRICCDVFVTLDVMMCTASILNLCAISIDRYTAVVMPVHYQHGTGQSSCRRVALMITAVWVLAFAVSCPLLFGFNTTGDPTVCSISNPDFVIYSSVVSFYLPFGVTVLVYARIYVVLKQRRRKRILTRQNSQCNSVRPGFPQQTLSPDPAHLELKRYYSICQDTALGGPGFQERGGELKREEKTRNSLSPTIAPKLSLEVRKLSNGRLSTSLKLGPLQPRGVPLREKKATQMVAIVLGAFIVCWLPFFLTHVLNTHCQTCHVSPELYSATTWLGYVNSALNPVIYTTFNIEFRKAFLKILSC
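Agonist-mode cell screen: cells plated at 1500/well and incubated overnight at 37 °C, then exposed to library compounds for 90 min at 37 °C. Detection reagent was added for 30–60 min at room temperature, and luminescence was read.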
D3 antag: blocks the human D3 dopamine receptor. P35462. D3R cells, DiscoveRx beta-arrestin luminescence, antagonist mode; active compounds read low. max response, negative = inhibition, %. 360,000 tested, 2.5% active. AID 652054; in the data active = max response below about -50%; inconclusive = no clear call, values can overlap the other calls
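Cells expressing the human receptor were seeded at 1500 cells/well, incubated overnight at 37 degrees C in 5% CO2, then exposed to library compounds with dopamine controls for 90 minutes at 37 degrees C before luminescent detection.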
IL1B secr inh: inhibitors of inflammasome signaling (IL-1 beta secretion) | THP-1 LPS/ATP IL-1B secretion, AlphaLISA, 16 h; active compounds read low | activity change, % at 57.5 µM | 360,000 tested, 4.7% active; in the data active = activity change below about -50%; inconclusive = mostly about -30% to -49%
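Secreted IL-1B measured by AlphaLISA bead assay after 16 h compound exposure of THP-1 cells; compounds (final up to 57.5 uM) added 1 h before LPS (250 ng/mL) and ATP (1.25 mM) stimulation; lower signal means less secretion.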
TDP1 cell CPT: growth inhibition of DT40 Tdp1-/-;hTDP1 cells with camptothecin (screen for TDP1 inhibitors); Potency, µM (top dose mostly 46.2 µM), usual class: inhibitors; 420,000 tested, 12% active; chicken DT40 Tdp1-/-;hTDP1 cells + 20 nM CPT, ATP luminescence, 48 h; note: nearly all actives have a fitted effect of over 55% in size
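Chicken DT40 Tdp1-/- cells complemented with human TDP1, 400 cells/well, exposed to compounds plus 20 nM camptothecin for at least 48 h at 37 C; viability read as ATP content by CellTiter-Glo luminescence.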
ClpP mod: qHTS Assay for Activators of ClpP; ATP-dependent Clp protease proteolytic subunit (Bacillus subtilis (strain 168)), P80244; purified B. subtilis ClpP, FRET peptide cleavage, 20 min; Potency, µM (doses to about 57.5 µM); 340,000 tested, 1.9% active; AID 651965, 2013; active = well fitted falling curve with a large enough effect; inconclusive = small, poorly fitted or top-dose-only effect; inactive = no such curve, though single readings can be large or run the other way; note: the source files actives as falling curves though it sought activators and does not explain the sign; nearly all actives have a fitted effect of over 65% in size
Target sequence (P80244 whole entry, looked up): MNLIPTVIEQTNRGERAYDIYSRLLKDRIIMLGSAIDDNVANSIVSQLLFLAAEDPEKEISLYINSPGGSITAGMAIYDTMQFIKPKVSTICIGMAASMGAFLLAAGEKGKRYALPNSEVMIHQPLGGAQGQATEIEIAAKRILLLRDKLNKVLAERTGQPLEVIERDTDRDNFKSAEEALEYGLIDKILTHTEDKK
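FRET quenching reversal measured ClpP activation: 10 microg/mL B. subtilis ClpP at pH 8 with the FRET-FV decapeptide, read at 430 nm after 320 nm excitation. The 20-min minus 0-min signal was scaled between DMSO/no-enzyme wells and ADEP (5.8 microM final).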
TDP1 cell noCPT: qHTS for Inhibitors of human tyrosyl-DNA phosphodiesterase 1 (TDP1): qHTS in cells in absence of CPT. DT40 Tdp1-/- hTDP1 cells, no CPT, ATP luminescence, 48 h. Potency, µM (doses to about 46.2 µM), actives largely listed as inhibitors. 420,000 tested, 15% active. AID 686978, 2013; note: nearly all actives have a fitted effect of over 55% in size
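Seeded 400 DT40-hTDP1 cells/well (vehicle DMSO, no 20 nM CPT); pinned compounds; ≥48 hr at 37 °C; CellTiter-Glo luminescence as viability measure.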
A number is an active result; i = inactive; ? = inconclusive; nt = no result given; + = active, no number; [ ] = dose if it differs, or a comment. Compounds with a hit are over-represented: about 21% of the library has one in this group of screens. Unless noted, calls come from the whole dose curve; as a rule, active = well fitted inhibition curve with a large enough effect; inconclusive = small, poorly fitted or top-dose-only effect; inactive = flat fitted curve, though single readings scatter.

SMILES	D3 ag	D3 antag	IL1B secr inh	TDP1 cell CPT	ClpP mod	TDP1 cell noCPT
CCN(C(=O)CN1C(=O)COc2ccc(S(=O)(=O)N3CCOCC3)cc21)c1cccc(C)c1	i	nt	nt	?	i	18µM
CCC1=Nc2cc(C(=O)NCc3ccco3)ccc2Sc2ccccc21	i	?	i	3.3µM	i	4.6µM
Cc1cccc(Sc2c([N+](=O)[O-])ncn2C)c1	i	?	i	?	i	23µM
COc1ccc(C2(CNC(=O)C(=O)Nc3ccc(C)cc3)CCOCC2)cc1	i	i	i	?	nt	?
CC(C)Cn1c(=O)c(C(=O)N/N=C/c2cccc(F)c2)c(O)c2ccccc21	i	i	i	2.9µM	i	0.33µM
CCCCN(C(C)=O)c1ccc2c(c1)C1CC2CCN1C(=O)OCc1ccccc1 (stereo not drawn)	i	i	i	2.1µM	i	3.7µM
CC(C)c1ccc2oc(-c3cccc(NC(=O)c4ccc5c(c4)OCCO5)c3)nc2c1	i	nt	nt	?	?	16.4µM
COc1cc(/C=C2/N=C(C3CCCCC3)OC2=O)cc(OC)c1OC	i	-69	i	i	i	i
O=C(Nc1ccc(F)cc1F)c1ccccc1NC(=O)C1CC=CCC1C(=O)O (stereo not drawn)	i	i	i	?	i	?
C=CCOC(=O)C1=C[C@H](c2ccc(C(F)(F)F)cc2)[C@@H](CCCO)[C@H](OCC)O1	i	i	i	23.1µM	i	?
O=C(Nc1ccc(Br)cc1)NC1CCCCCCC1	i	i	-90	?	i	?
COC(=O)CNC(c1ccccc1)c1cc(Br)ccc1NC(=O)c1ccccc1 (stereo not drawn)	i	nt	nt	21µM	?	?
Cc1cc(N/N=C/c2ccc(O)cc2O)nc(-n2nc(C)cc2C)n1	i	-122	i	0.23µM	i	0.29µM
CC(C)[C@H](NC(=O)Nc1ccc(Oc2ccccc2)cc1)C(=O)O	i	i	i	12µM	i	13µM
CCc1nc(N2CCN(C(=O)c3ccco3)CC2)c2c3c(sc2n1)CCCC3	i	i	i	?	i	?
N#C/C(=C\c1cccc(O)c1)C(=O)N1CCCCC1	i	i	-73	i	nt	?
COc1cccc(CNC(=O)Cc2ccc(Br)cc2)c1	i	i	i	i	i	i
O=C(CCCCCCCC(=O)N1CCCCCC1)N1CCCCCC1	i	i	i	23µM	i	?
COc1ccc2c(CC(=O)NCCN3C(=O)S/C(=C\c4cccnc4)C3=O)coc2c1	i	i	i	?	13µM	?
CC(=O)/C(N=Nc1ccc(SC(F)F)cc1)=C(\C)O	i	-58.7	i	i	i	i
c1cc(C2OCCO2)cs1	i	i	i	i	i	i
Cc1ccccc1C(=O)Nc1nnc(CC(=O)N/N=C/c2ccncc2)s1	i	i	nt	i	nt	i
CN(C(=O)c1cccc(NC(=O)Cc2cccc([N+](=O)[O-])c2)c1)C1CCC1	i	i	i	?	i	?
O=[N+]([O-])c1ccc(C[n+]2cc(-c3ccc(Cl)c(Cl)c3)n3c2CCCCC3)cc1	i	i	i	?	i	5.8µM
CCOC(=O)C1(CCOC)CCN(Cc2cccc(OCc3ccccc3)c2)CC1	i	i	i	15µM	i	16µM
SMILES	D3 ag	D3 antag	IL1B secr inh	TDP1 cell CPT	ClpP mod	TDP1 cell noCPT
O=C(COC(=O)/C=C/c1cc(Br)ccc1F)Nc1ccc2[nH]c(=O)[nH]c2c1	88	i	i	i	nt	i
CCCOc1ccc2[nH]c(C(=O)N/N=C/c3cc(OC)c(OC)c(OC)c3)cc2c1	i	i	i	?	i	16µM
Cc1nn(C)cc1CN1CCOc2ccc(CN3CCC(Oc4cccnc4)CC3)cc2C1	nt	nt	nt	i[9.04 µM]	nt	?
CS(=O)(=O)Nc1cccc(-c2cncnc2-n2ccnc2)c1	nt	nt	nt	i	nt	i
CCOc1cc(C(=O)NC(C)CCc2ccccc2)cc(OCC)c1OCC (stereo not drawn)	i	i	i	?	i	i
COc1cc(C)ccc1S(=O)(=O)N1CCN(C23CC4CC(CC(C4)C2)C3)CC1	i	i	i	?	?	16µM
Cc1ccc(CNC(=O)c2ccc(N3CCC4(CC3)CC(c3ccccc3)=NO4)c(NC(=O)c3ccccc3)c2)cc1	i	i	i	i	?	i
Cc1ccc(NC(=O)N2CC3CCCN3c3ccccc32)c(C)c1 (stereo not drawn)	i	nt	nt	23.1µM	i	18.4µM
Cc1cccc(C(=O)NCC(=O)N2CCCCCCC2)c1	i	i	i	i	i	i
COCCOC(=O)C1=C(C)N=C2SCCC(=O)N2C1/C=C/c1ccccc1 (stereo not drawn)	i	i	i	18µM	i	18µM
Cc1ccc(NC(=O)CN(C)Cc2cccs2)cc1Cl	i	?	i	?	nt	21µM
COc1ccc(/C=C/C(=O)OCC(=O)c2c(N)n(C)c(=O)n(C)c2=O)c(OC)c1	i	i	i	i	i	i
CC(=O)c1ccc(-n2c(SCC(=O)c3c[nH]c4ccccc34)nc3ccccc3c2=O)cc1	i	i	?	21µM	i	12µM
CC1(C)Cc2ccccc2C(Nn2cnnc2)=N1	i	i	i	i	i	i
COc1ccc(-c2cc(C(F)(F)F)nc(SCC(=O)N(C)Cc3cnn(C)c3C)n2)cc1OC	i	i	i	16µM	?	16µM
Cc1ccc(Cl)cc1NC(=O)Cn1c(=O)oc2cc(S(=O)(=O)N3CCCC3)ccc21	i	nt	nt	23µM	i	9.2µM
Clc1ccc(OCCCCN2CCCCC2)cc1	i	-61.7	i	i	nt	i
CCSCc1nnc(SCC(=O)Nc2ccc(F)cc2)n1CC	i	i	i	i	i	i
